Data from PubChem BioAssay AID662 (National Center for Advancing Translational Sciences (NCATS), 2007).
Among all 71,000 compounds or so, about 1,800 (2.5%) were called active. Not shown: some 26% with an inconclusive outcome. Calls come from the whole dose curve; as a rule, active = well fitted activation curve with a large enough effect in the signal ratio, with a control signal flat (not every such curve was filed as active); inconclusive = small, poorly fitted or top-dose-only effect, or effect the other way, or a change in a side signal; inactive = flat fitted curve, though single readings scatter; the % refers to the signal ratio. For the sample, actives were picked, then their nearest neighbours and some compounds at random.

Assay: Cell signaling CRE-BLA (Fsk stim); for activity change, negative = inhibition: % of control where 0% means no effect
Details: CHO CRE-bla reporter (cAMP response element driving beta-lactamase), forskolin EC10, beta-lactamase ratio; series mostly up to 38.2 µM; activity change, negative = inhibition: at the top concentration
Description: NIH Molecular Libraries Screening Centers Network [MLSCN]
NIH Chemical Genomics Center [NCGC]
Assay Provider: Marshall W. Nirenberg, U.S. National heart lung & blood institute
Memories persist for different lengths of time, from seconds or minutes to a lifetime. There are two kinds of memory: short-term memory (STM) and long-term memory (LTM). STM lasts for minutes to hours, which maybe mediated by modifications of molecules involved in synaptic functions. LTM lasts for days or longer, and may be due to the formation of new synapses or restructuring of existing synapses. LTM, but not STM, requires gene transcription and synthesis of proteins. CREB (cyclic-AMP Responsive Element Binding Protein) is one of the candidates plays an important role for enhancement of some types of LTM. CREB, a family of transcription factors, regulates the transcription of genes containing cAMP Responsive Elements (CRE). CRE is a nucleotide sequence often found in the promoter regions of genes that are binding sites for CREB.
Using a beta-lactamase reporter-gene under control of cAMP responsive element, a cell-based assay [CellSensor(TM) CRE-bla CHO developed by Invitrogen Corp.] was used to measure forskolin-induced signaling. Library compounds were measured for their ability to modulate positively or negatively the action of EC10 NKH 477, a water soluble forskolin, on reporter gene activity. Compounds were screened in a titration series in 1536-well format. Positive and negative modulators were identified based on the AC50 values derived from the screening data.
NCGC Assay Protocol Summary
2000 cells/5uL in Opti-MEM medium containing 0.5% dialyzed FBS, 0.1 mM NEAA, 1 mM sodium pyruvate and 10 mM HEPES was dispensed into 1536-well plates and cells were cultured at 37 degrees Celsius overnight. […] And then the plates were incubated at 37 degrees Celsius for 3 hours. 1 uL of CCF4-dye mixture was added to each well. After incubated at room temperature for 2 hours the plates were measured on an EnVision plate reader at Excitation 405nm, Emission1=460nm and Emission 2=530nm. The %Activity was determined from the ratio of 460nm/530nm.
Keywords: NIH Roadmap, MLSCN, MLSMR, qHTS, NCGC, CRE, beta-lactamase reporter-gene assay.
Potency is the fitted concentration of half-maximal effect.

Compound	Potency	activity change, negative = inhibition
COC(=O)C1(C)C=CCN1C(=O)c1ccccc1 (stereo not given)	–	-3.13% (inactive)
CC(=O)Nc1cccc(Oc2cc(C#N)c(C#N)cc2N2CCOCC2)c1	5.01 µM (active)	–
Cn1c(=O)n(C)c2cc(CNc3ccc(N4CCOCC4)c(C(=O)O)c3)ccc21	–	-4.36% (inactive)
Cc1cc(C)c2c(n1)nn1c(-n3ccnc3)cc(C)nc21	6.31 µM (active)	–
Cc1nc(SC(C)C)[nH]c(=O)c1Cc1ccccc1	–	26.6% (inactive)
Cc1nn2c3ccccc3nc2n(C)c1=O	–	-1.15% (inactive)
Cc1ccc(N2C(=O)CC(NCc3ccc4c(c3)OCO4)C2=O)cc1Cl (stereo not given)	–	-2.37% (inactive)
O=C(CN1CCOCC1)Nc1c(-c2ccccc2)c2cc(Br)ccc2[nH]c1=O	–	-5.45% (inactive)
CCSc1nc(C)nc2c1oc1ccccc12	12.6 µM (active)	–
Cc1c2c(nc3ccccc13)-c1cccc(=O)n1C2	1.58 µM (active)	–
C=CC(=C)CCC=C(C)C	–	1.32% (inactive)
CCn1cc(C(=O)N2CCN(C3CCCCC3)CC2)c2cc(OC)c(OC)cc2c1=O	10 µM (active)	–
Cc1cc(NC(=O)Cn2nc(C(F)(F)F)c3c2CCCC3)no1	–	-5.04% (inactive)
CSc1nnc(CNC(=O)c2ccccc2)n1-c1ccc(F)cc1	–	-5.77% (inactive)
O=C(Nc1ccccc1N1CCN(c2ccccc2)CC1)c1cccc(F)c1	–	17.9% (inactive)
COc1ccccc1-n1c(CNC(=O)c2ccccc2)nnc1SCC(=O)Nc1nnc(C)s1	–	-0.00921% (inactive)
CS(=O)(=O)N(CC(=O)N1CCN(Cc2ccc3c(c2)OCO3)CC1)c1ccc2c(c1)OCO2	–	-2.17% (inactive)
O=C(O)CCC(=O)NCc1ccc2[nH]c3c(c2c1)CCCC3	–	-4.41% (inactive)
O=C1C(c2[nH]c3ccccc3c2O)=Nc2ccccc21	–	-11.5% (inactive)
COCCNc1nc(-n2nc(C)cc2C)nc2sc3c(c12)CCCC3	12.6 µM (active)	–

Compound	Potency	activity change, negative = inhibition
O=S(=O)(NCC1CCCO1)c1ccc2ccccc2c1 (stereo not given)	–	0.294% (inactive)
CCOC(=O)CNC(=O)c1nn(-c2cccc(OC)c2)c(=O)c2ccccc12	–	14.6% (inactive)
COC(=O)[C@@]1(Cc2ccc(F)cc2)[C@H]2c3cc(C(=O)N4CCCC4)n(Cc4ccc(OC(F)(F)F)cc4)c3C[C@H]2CN1C(=O)c1ccccc1	–	-8.28% (inactive)
CCN(CC)CCCCn1c(-c2ccccc2)nc2c(N3CCOCC3)nc(C)nc21	–	2.26% (inactive)
Cc1cc(N=CC2=C(O)CCCC2=O)no1	–	-1.94% (inactive)
CCCCNc1nc(C)nc2c1nc(-c1ccccc1)n2CCCCN(CC)CC	–	6.32% (inactive)
Cc1cc(C)nc(-n2nc(C)cc2NC(=O)c2ccc(Br)o2)n1	1.26 µM (active)	–
Cc1cc(C(=O)O)ccc1[N+](=O)[O-]	–	-16.5% (inactive)
Cn1nc(-c2ccc(N3CCOCC3)c(NC(=O)c3ccccc3)c2)c2ccccc2c1=O	7.94 µM (active)	–
CC1CCc2sc3nc(N4CCN(CCO)CC4)n4ncnc4c3c2C1 (stereo not given)	5.01 µM (active)	–
O=C1C(C=NCC2CCCO2)=C(O)c2ccccc21 (stereo not given)	–	12.5% [at 7.6 µM] (inactive)
CCOC(=O)c1cc2ccccc2nc1C	–	11.4% (inactive)
COCC(C)N=CC1=C(O)CC(C)(C)CC1=O (stereo not given)	–	4.27% (inactive)
CCNc1ncc2ncc(=O)n(Cc3cccc(OC)c3)c2n1	–	-14.8% (inactive)
CC(C)C[C@@H](CC(=O)N[C@@H](CCC(=O)O)CC(=O)O)NC(=O)[C@@H]1CCCC[C@H]1NC(=O)C[C@@H](NC(=O)C[C@H](Cc1c[nH]c2ccccc12)NC(=O)[C@@H]1CCCC[C@H]1N)C(C)C	–	-15.3% (inactive)
Cc1occc1C(=O)N1CCCc2ccccc21	–	0.434% (inactive)
CC(=O)NC(C)c1nc2ccccc2n1Cc1ccccc1F (stereo not given)	–	-9.33% (inactive)
COc1ccc(-n2c(SC)nc(O)cc2=O)cc1	–	-26.5% [at 7.6 µM] (inactive)
CCOC(=O)c1cnc(-n2nc(C)cc2C)nc1Nc1cccc(C(C)=O)c1	–	3.18% (inactive)
c1ccc(CNc2ncncc2-c2cccnc2)cc1	–	2.99% (inactive)

Compound	Potency	activity change, negative = inhibition
Cc1nn(-c2ccccc2)c2sc(C(=O)N(Cc3ccco3)C(C)C(=O)NC(C)(C)C)cc12 (stereo not given)	1.58 µM (active)	–
COCCOC(=O)C1=C(C)NC(=O)CC1c1cc2c(cc1Br)OCO2 (stereo not given)	–	4.43% (inactive)
O=c1c2ccccc2nc(CSc2nnnn2-c2ccccc2)n1-c1ccccc1	–	-0.982% (inactive)
CCOc1ccc(C(=O)Nc2cc(OC)ccc2OC)cc1	–	8.36% (inactive)
COc1ccc(CNc2ncncc2-c2ccccc2C)c(OC)c1	–	4.23% (inactive)
Cc1ccc(CCn2c3c(c4ccccc42)CN(C)CC3)cn1	–	-5.13% (inactive)
Cc1ccc(Br)cc1	–	-7.98% (inactive)
CCCCC/C=C/C=C/C=O	–	-1.75% (inactive)
CC/C=C/C/C=C/C/C=C/CCCCCCCC(=O)OCC	–	7.6% (inactive)
Cc1nc(SCC(=O)Nc2cc(C)on2)c2c3c(sc2n1)CCCC3	2.51 µM (active)	–
CCNc1nc(SCCOc2ccccc2)nc(N(C)C)n1	3.98 µM (active)	–
O=C(NCc1ccccc1)[C@H]1C[C@@H]1[C@H](NP(=O)(c1ccccc1)c1ccccc1)c1ccccc1	–	-24.2% (inactive)
COC(=O)C1=C(C)NC2=C(C(=O)c3ccccc32)C1c1ccc(-c2ccc(C(=O)O)cc2)o1 (stereo not given)	0.398 µM (active)	–
CCOC(=O)Nc1ccccc1N1C(=O)c2ccccc2C1=O	–	4.56% (inactive)
Cc1cc(/C=N/n2cnnc2)c(C)n1-c1ccc2ncccc2c1	0.0631 µM (active)	–
CCOC(=O)c1cnc(-n2nc(C)cc2C)nc1-n1nc(C)cc1C	–	28.9% (inactive)
O=S(N1CCCCCC1)C12CC3CC(CC(C3)C1)C2 (stereo not given)	–	6.48% (inactive)
O=C(Nc1ccccc1N1CCN(C(=O)c2ccccc2)CC1)c1ccc2c(c1)OCO2	–	-2.12% (inactive)
COc1cccc(Nc2ncc3ncc(=O)n(C4CC4)c3n2)c1	–	5.13% (inactive)
COc1ccc(N)c(OC)c1	–	8.82% (inactive)
